Out of some 400,000 compounds screened, about 2,100 (0.53%) were called active. Roughly 14% stayed inconclusive and do not appear here. No rule for the calls is given here. For the sample, actives were picked, then their nearest neighbours and some compounds at random.

The target of the experiment is Ataxin-2 (Homo sapiens) (UniProt Q99700). Description: qHTS for Inhibitors of ATXN expression. The class given is functional. A general note: qHTS replaces the single test concentration by a dilution series.
Chain of Ataxin-2 (Homo sapiens) (Q99700 whole entry): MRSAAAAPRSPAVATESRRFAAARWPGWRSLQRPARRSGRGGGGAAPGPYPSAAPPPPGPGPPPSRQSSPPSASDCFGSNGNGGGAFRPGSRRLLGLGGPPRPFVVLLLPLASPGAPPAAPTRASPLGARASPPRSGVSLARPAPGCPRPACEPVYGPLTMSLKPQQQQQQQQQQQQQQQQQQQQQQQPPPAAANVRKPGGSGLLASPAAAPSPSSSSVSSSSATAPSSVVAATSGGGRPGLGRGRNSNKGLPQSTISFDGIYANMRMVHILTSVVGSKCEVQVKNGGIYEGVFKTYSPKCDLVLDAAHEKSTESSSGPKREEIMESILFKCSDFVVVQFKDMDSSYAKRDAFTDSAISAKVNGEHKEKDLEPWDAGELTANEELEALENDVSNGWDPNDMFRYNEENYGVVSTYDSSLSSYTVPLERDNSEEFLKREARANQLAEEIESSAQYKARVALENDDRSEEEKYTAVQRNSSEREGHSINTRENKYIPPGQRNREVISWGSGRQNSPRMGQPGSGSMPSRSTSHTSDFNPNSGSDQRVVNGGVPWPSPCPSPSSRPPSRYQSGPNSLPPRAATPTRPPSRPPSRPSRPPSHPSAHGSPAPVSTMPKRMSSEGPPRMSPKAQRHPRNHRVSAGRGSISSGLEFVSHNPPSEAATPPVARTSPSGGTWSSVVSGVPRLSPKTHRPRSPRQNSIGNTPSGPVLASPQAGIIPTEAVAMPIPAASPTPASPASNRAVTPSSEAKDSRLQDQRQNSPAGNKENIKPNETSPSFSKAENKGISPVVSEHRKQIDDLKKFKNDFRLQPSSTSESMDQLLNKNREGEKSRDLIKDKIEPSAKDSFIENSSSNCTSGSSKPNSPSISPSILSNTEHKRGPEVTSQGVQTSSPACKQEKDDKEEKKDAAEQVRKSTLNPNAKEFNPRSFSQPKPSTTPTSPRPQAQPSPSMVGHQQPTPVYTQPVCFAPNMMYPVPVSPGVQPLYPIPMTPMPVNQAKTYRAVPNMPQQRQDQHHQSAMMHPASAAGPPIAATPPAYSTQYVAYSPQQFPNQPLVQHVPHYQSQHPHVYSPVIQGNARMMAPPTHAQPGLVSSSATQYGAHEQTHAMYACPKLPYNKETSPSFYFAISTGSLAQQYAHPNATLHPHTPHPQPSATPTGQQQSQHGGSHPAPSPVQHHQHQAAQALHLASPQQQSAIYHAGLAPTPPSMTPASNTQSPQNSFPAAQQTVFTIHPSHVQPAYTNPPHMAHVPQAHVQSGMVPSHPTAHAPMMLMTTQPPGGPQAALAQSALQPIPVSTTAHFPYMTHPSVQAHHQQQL
Regarding `O=C(OCC1CCNCC1)c1ccc(F)cc1`, the Potency result was “inactive”. Consider `COc1cc(C(CCN2CCCC(C)C2)c2c(OC)cc(OC)c3c(-c4ccccc4)cc(=O)oc23)cc(OC)c1OC` (stereo not given), for which the Potency is 31.6 µM (active). Regarding `COc1ccc(C(=O)/C=C/c2ccc(N(C)C)cc2)c(OC)c1`, the Potency result was “inactive”. The result for `C/C(=N\NC(=O)c1ccc(-n2cnnn2)cc1)c1ccc(Cl)cc1` reads “inactive”. Regarding `CCCn1c(CNC(=O)c2cccs2)nc2ccccc21`, the Potency result was “inactive”.

As to `COc1ccc([C@H]2/C=C\CN(C(=O)CC(C)(C)C)[C@@H](C)C(=O)N2Cc2ccc(F)cc2)cc1`, the Potency was 35.5 µM (active). Consider `CCCCN=C(S)NNc1c(Cl)cc(Cl)cc1Cl`, for which the Potency result is “inactive”. Regarding `Cc1c(CCC(=O)NC2CC2)c(=O)oc2cc(O)ccc12`, the Potency result was “inactive”. As to `CCN(CC)Cc1c(O)ccc2cc(-c3nc4ccccc4n3C)c(=O)oc12`, the Potency entry was “inactive”. For `COc1cccc(S(=O)(=O)N(C)C[C@@H]2OCc3cnnn3CCCC(=O)N([C@@H](C)CO)C[C@H]2C)c1`, the Potency result is “inactive”.

For `O=C1OC(c2ccc3ccccc3c2O)(c2ccc3ccccc3c2O)c2ccccc21`, the Potency was 17.8 µM (active). The result for `CN1CCN(S(=O)(=O)c2ccc(NC(=O)COc3ccccc3)cc2)CC1` reads “inactive”; that for `Cc1cc2nc(-c3ccco3)c(Cc3ccccc3C(F)(F)F)n2c(C)c1Br`, 39.8 µM (active); that for `CC(=O)c1c(C)[nH]c(C(=O)CN2C(=O)NC(C)(CCC(C)C)C2=O)c1C` (stereo not given), “inactive”. Consider `COC(=O)C(C)N=C(S)N1CCN(c2c(F)cc3c(=O)c(C(=O)O)cn(C4CC4)c3c2OC)CC1C` (stereo not given), for which the Potency entry was “inactive”. The result for `COc1cc(OC)cc(C(=O)NNC(=S)NC(=O)c2cccnc2)c1` reads “inactive”. In the case of `COc1cc2c(C#CCCCO)c(-c3ccc(C#N)cc3)oc(=O)c2cc1OC` it was “inactive”; in that of `CCOC(=O)C1CCN(C(=O)Cn2c(=O)c3cccn3c3cccnc32)CC1`, “inactive”; in that of `C=C(C)CSc1cc(C)c(C#N)c2nc3ccccc3n12`, “inactive”. On to `COc1cccc(Nc2nc(N)c([N+](=O)[O-])c(NCc3ccccc3)n2)c1`, for which the Potency was 31.6 µM (active).

Turning to `Cc1ccccc1C(=O)OC(C)CN1CCN(C)CC1` (stereo not given), the Potency result is “inactive”.

Turning to `C=CCC[C@@H](Cc1ccc(F)cc1)C(=O)OC[C@@H]1CCCN1C(=O)[C@@H](CC=C)CC(=O)N[C@@H](CO)Cc1ccccc1`, the Potency is 28.2 µM (active). Turning to `COc1ccccc1NC(=O)/C=C/C(N)=O`, the Potency was 39.8 µM (active). As for `CCOC(=O)c1c(NC(C)=O)sc2c1CCC(/C=N/CCCN(CC)CC)=C2Sc1ccccc1`, the Potency is 39.8 µM (active). On to `COc1cc(OC)c(OC)cc1C=Cc1ccc2ccccc2n1`, for which the Potency entry is “inactive”. Regarding `O=C(NCc1ccccc1)C(=O)NCC1OCCN1S(=O)(=O)c1ccc2c(c1)OCCO2` (stereo not given), the Potency result is “inactive”. The result for `COc1ccc(S(=O)(=O)NCCc2cn3nc(C)c(C)nc3n2)cc1` reads “inactive”; that for `O=C1Nc2ccccc2/C1=C/c1c[nH]c(-c2ccccc2)n1`, “inactive”; that for `COc1cc2oc(=O)cc(-c3ccc(-c4ccc(N(C)C)cc4)cc3)c2c(OC)c1OC`, “inactive”.

Consider `c1ccc(CN2CCC(Nc3nc(-c4cccs4)nc4ccccc34)CC2)cc1`, for which the Potency was 31.6 µM (active). With `COc1ccc(-c2cc(C(F)(F)F)n3ncc(C(=O)N4CCc5ccccc5C4)c3n2)cc1`, the Potency result was “inactive”.

On to `Cc1c(O)ccc2c(CN(C)Cc3ccccc3)cc(=O)oc12`, for which the Potency result is “inactive”.

As for `O=C(NC1CC1)c1cccc2c1C(=O)c1ccc(N3CCC(Cc4ccccc4)CC3)cc1S2(=O)=O`, the Potency entry is “inactive”. Take `CCOc1cccc(C2c3c(-c4cc(C)ccc4O)n[nH]c3C(=O)N2Cc2ccco2)c1` (stereo not given): the Potency was 39.8 µM (active).

Regarding `O=C(CCC(=O)N/N=C/c1cc(Cl)cc(Cl)c1O)NCc1ccccc1`, the Potency entry was “inactive”. In the case of `Cc1cc(N2CCN(C)CC2)nc2ccc(NC(=O)Nc3cccc(Cl)c3)cc12`, the Potency was 31.6 µM (active). With `COc1ccc2oc(=O)c(-c3nnc(N)s3)cc2c1`, the Potency result was “inactive”. For `Nn1c(Cc2ccccc2)nc2ccccc2c1=O`, the Potency entry was “inactive”. As for `C#CCOc1ccc(C2C(C#N)=C(N)Oc3cc(O)ccc32)cc1` (stereo not given), the Potency entry was “inactive”.

Take `Cc1ccc(C)c(-n2c(N)c(C#N)c3nc4ccccc4nc32)c1`: the Potency entry was “inactive”. Consider `COc1cc2cc(CNc3ccccc3)c(=O)n(CC(=O)Nc3ccccc3)c2cc1OC`, for which the Potency result is “inactive”. For the molecule `O=C1c2ccccc2S(=O)(=O)c2cc(N3CCC4(CC3)OCCO4)ccc21`, the Potency result was “inactive”. Consider `O=C1C2C(c3ccccc3)CC=CC2[C@H](c2ccc(C(F)(F)F)cc2)N1Cc1ccccc1` (stereo not given in full), for which the Potency was 15.8 µM (active). Consider `CCOc1nc2cnccc2n(CC(=O)Nc2ccc(C)c(C)c2)c1=O`, for which the Potency entry was “inactive”. As for `Cc1c2c(=O)n(-c3nc4ccccc4s3)nc-2cc(O)n1Cc1ccccc1`, the Potency entry was “inactive”. `COc1ccc(CNCCC(c2ccc(OC(C)C)cc2)C(C)C)cc1OC` (stereo not given): the Potency is 25.1 µM (active).

`CC(C)C[C@H](NC(=O)c1[nH]cnc1C(=O)N[C@@H](Cc1ccccc1)C(=O)OC(C)(C)C)C(=O)OC(C)(C)C`: the Potency was 25.1 µM (active). The result for `O=C(O)c1ccc(NS(=O)(=O)c2ccc(N3CCCC3)c([N+](=O)[O-])c2)cc1` reads “inactive”; that for `O=C(NN/C=C1\C(=O)N(Cc2ccccc2)C(=O)c2ccccc21)c1cccnc1`, “inactive”. On to `C#CCOCCOCCOCCNc1nc(N2CCN(C(=O)CCCCCCCCCCNC(=O)Cn3cc(C[C@@H](C)O)nn3)CC2)nc(N2CCN(C(=O)CCCCCCCCCCNC(=O)[C@@H]([C@H](C)CC)n3cc(CCCCCN)nn3)CC2)n1`, for which the Potency was 20 µM (active). In the case of `O=C(Nc1ccn(CCCN2CCN(Cc3cccc4ccccc34)CC2)c(=O)n1)OCc1ccccc1`, the Potency was 14.1 µM (active). As for `C(=N\NC1=NCCN1)/c1ccncc1`, the Potency entry is “inactive”. Take `Cc1ccc(OCCCC(=O)ON=C(N)c2ccccc2C)cc1`: the Potency entry was “inactive”.

Take `O=C(c1cc2cc(Br)ccc2s1)N1CCOCC1`: the Potency entry was “inactive”.

As for `O=C(C[C@H]1C[C@H](C(=O)N2CCOCC2)[C@@]2(CCC3CCCC3)c3[nH]c4ccc(Cl)cc4c3CCN2C1=O)NCCCn1ccnc1`, the Potency is 28.2 µM (active). On to `O=C1[C@H](Oc2ccccc2)[C@@H](c2ccccc2)N1c1ccncc1`, for which the Potency was 28.2 µM (active). For `CCNc1cccc2c1C(=O)N(C)C2=O`, the Potency entry was “inactive”. Consider `Cc1oc2ccc(O)c(CN3CCCC3)c2c1C(=O)Nc1ccc(C(C)C)cc1`, for which the Potency was 15.8 µM (active). Consider `O=C(O)c1ccc(NS(=O)(=O)c2ccc(NC(=O)c3ccccc3Cl)cc2)cc1`, for which the Potency entry was “inactive”. The result for `NC(=O)C1CCN(CC(=O)Nc2ccccc2Sc2ccc(Cl)cc2)CC1` reads “inactive”; that for `CN1CCN(/N=C/c2ccc(-c3ccc([N+](=O)[O-])cc3Cl)o2)CC1`, “inactive”; that for `CCOCCCn1/c(=N/C(C)=O)c(C#N)cc2c(=O)n3cccc(C)c3nc21`, “inactive”.

`CCOC(=O)c1ccc(NC(=O)CC2C(=O)N(c3ccccc3)C(=O)N2Cc2ccc(C)cc2)cc1` (stereo not given): the Potency is 22.4 µM (active). `N#Cc1sc2nc(-c3cccs3)cc(-c3ccc(Cl)cc3)c2c1N`: the Potency entry was “inactive”. As to `O=S(=O)(c1ccc(S)nc1)N1CCCCCC1`, the Potency entry was “inactive”. In the case of `CCc1cc(=O)oc2cc3occ(-c4ccc(OC)c(F)c4)c3cc12`, the Potency was 22.4 µM (active). Consider `COc1ccc(CCN2C(=O)CS/C2=N/NC(=O)c2ccccc2F)cc1OC`, for which the Potency entry was “inactive”. As for `CCOc1ccccc1NC(=O)C1CCC(CNc2c(N3CCCCC3)c(=O)c2=O)CC1` (stereo not given), the Potency entry was “inactive”. The result for `COc1ccccc1C(=O)Nc1nc2n(n1)C(c1ccc(F)cc1)C=C(c1ccc(Cl)cc1)N2` (stereo not given) reads “inactive”; that for `Cc1nc(N2N=C3/C(=C/c4ccc(F)cc4)CCCC3C2c2ccc(F)cc2)sc1C(=O)N(C)C` (stereo not given), “inactive”; that for `CC(C)CN1C(=O)/C(=C/c2c[nH]nc2-c2ccccc2)SC1=S`, 39.8 µM (active). Consider `O=C(O)c1c2c(nc3ccccc13)/C(=C/c1ccc(O)cc1)CC2`, for which the Potency entry is “inactive”. The result for `Cc1cc(C(=O)N/N=C/c2cc(Br)ccc2OC(=O)c2ccccc2Cl)[nH]n1` reads “inactive”; that for `Cc1c(N(C(=O)Cc2cccs2)C2(C(=O)NC3CCCC3)CCCCC2)c(=O)n(-c2ccccc2)n1C`, “inactive”. Take `O=C1Cc2ccccc2C(=O)N1Cc1cccc(Cl)c1`: the Potency result is “inactive”.

Consider `O=C(Nc1ccc(N2CCOCC2)c(Cl)c1)c1cc2ccccc2o1`, for which the Potency was 39.8 µM (active). As to `CC(C)c1cc(NCc2ccccn2)n2c(nc3ccccc32)c1C#N`, the Potency entry was “inactive”. In the case of `CS(=O)(=O)c1ncc(Cl)c(C(=O)Nc2ccc(N3CCOCC3)cc2)n1`, the Potency was 25.1 µM (active).

On to `CCOC(=O)CC1(C)c2nc(NC(C)=O)sc2Cc2sc(NC(C)=O)nc21`, for which the Potency entry is “inactive”.

Take `CCC(C)n1c(=N)c(C(=O)NC2CCCC2)cc2c(=O)n3ccccc3nc21` (stereo not given): the Potency entry was “inactive”. With `CCCC(=O)NC(c1ccc(OC)cc1)c1ccc2cccnc2c1O` (stereo not given), the Potency entry is “inactive”.

With `CCOC(=O)/C=c1\s/c(=C\c2ccc3cc(OC)ccc3c2)c(=O)n1CC(=O)NCc1ccc2c(c1)OCO2`, the Potency result is “inactive”. Regarding `CCN(CC)c1ccc2cc(-c3nc4ccccc4n3C)c(=O)oc2c1`, the Potency entry is “inactive”. `O=C(NC1=NCCS1)c1ccc(Cl)c(S(=O)(=O)N2CCOCC2)c1`: the Potency entry is “inactive”. For the molecule `Cc1[nH]c2ccccc2c1C(=O)CN1C(=O)NC2(CCCCCC2)C1=O`, the Potency entry is “inactive”.

With `O=C(NCCc1ccc(Cl)cc1)c1ccc2c(c1)N(Cc1ccc(F)cc1Cl)C(=O)CS2`, the Potency is 14.1 µM (active).

Turning to `CC(O)CNCCCCOc1ccc(OCc2ccccc2)cc1` (stereo not given), the Potency result is “inactive”. Turning to `C[C@H]1CN([C@@H](C)CO)C(=O)Cc2cc(NC(=O)C3CC3)ccc2O[C@H]1CN(C)Cc1ccc(Oc2ccccc2)cc1`, the Potency was 25.1 µM (active). As to `CCCCCn1c(=O)[nH]c2cc(C(=O)NCCCN3CCCCC3C)ccc2c1=O` (stereo not given), the Potency entry is “inactive”. Turning to `C[C@]12c3[nH]c4ccc(Cl)cc4c3CCN1C(=O)[C@@H](CC(=O)NCc1cccc(C(F)(F)F)c1)C[C@@H]2C(=O)N1CCCCC1`, the Potency is 35.5 µM (active). Turning to `C=CCN1C(=O)[C@@H]2Cc3c([nH]c4ccccc34)C(c3cc(OC)c(OC)c(OC)c3)N2C1=S` (stereo not given in full), the Potency entry is “inactive”. Consider `CN(C)S(=O)(=O)Oc1ccsc1C(=O)Nc1ccc(Br)cc1`, for which the Potency result was “inactive”. Take `C/C(=N\OCC(=O)Nc1ccccc1C(=O)O)c1cccs1`: the Potency entry was “inactive”. `COc1ccc(CCNC(=O)c2ccc(CSc3ccccc3)o2)cc1`: the Potency entry was “inactive”. `COc1ccc(OC)c(NC(=O)CCN2CCN(C/C=C/c3ccccc3)CC2)c1`: the Potency entry was “inactive”.

In the case of `COc1ccc(-c2cc(CNC(=O)CCl)on2)cc1`, the Potency was 15.8 µM (active). On to `O=C(NC1CCCC1)c1cccc2c1C(=O)c1ccc(/C=C/c3ccccc3)cc1S2(=O)=O`, for which the Potency result is “inactive”. Regarding `CCc1cnc2c(c1SC(C(C)=O)C(=O)N(C)C)c(=O)n(C)c(=O)n2C` (stereo not given), the Potency is 39.8 µM (active).

As for `O=C(NNC(=O)c1cc(-c2cccnc2)nc2ccccc12)Nc1ccc(Cl)cc1`, the Potency result was “inactive”. In the case of `Cc1cc(/C=C(\C#N)C(=O)Nc2ccccc2F)c(C)[nH]1`, the Potency result is “inactive”.

For the origin of these results see ChEMBL document CHEMBL1201862, “PubChem BioAssay data set” (2004).
